Records with an inconclusive call do not appear. Values without a mark were called inactive. Calls of active or inactive are those of the source. The call rests on the fitted dose curve; in most records, active means well fitted inhibition curve with a large enough effect; inconclusive means small, poorly fitted or top-dose-only effect, or effect the other way; inactive means flat fitted curve, though single readings scatter.
On the % scale 0 is the no-effect control and ±100 the full control effect; potency means the concentration at half of the fitted maximal effect.

Ubiquitin carboxyl-terminal hydrolase 2 (Homo sapiens), sequence (O75604 whole entry, looked up): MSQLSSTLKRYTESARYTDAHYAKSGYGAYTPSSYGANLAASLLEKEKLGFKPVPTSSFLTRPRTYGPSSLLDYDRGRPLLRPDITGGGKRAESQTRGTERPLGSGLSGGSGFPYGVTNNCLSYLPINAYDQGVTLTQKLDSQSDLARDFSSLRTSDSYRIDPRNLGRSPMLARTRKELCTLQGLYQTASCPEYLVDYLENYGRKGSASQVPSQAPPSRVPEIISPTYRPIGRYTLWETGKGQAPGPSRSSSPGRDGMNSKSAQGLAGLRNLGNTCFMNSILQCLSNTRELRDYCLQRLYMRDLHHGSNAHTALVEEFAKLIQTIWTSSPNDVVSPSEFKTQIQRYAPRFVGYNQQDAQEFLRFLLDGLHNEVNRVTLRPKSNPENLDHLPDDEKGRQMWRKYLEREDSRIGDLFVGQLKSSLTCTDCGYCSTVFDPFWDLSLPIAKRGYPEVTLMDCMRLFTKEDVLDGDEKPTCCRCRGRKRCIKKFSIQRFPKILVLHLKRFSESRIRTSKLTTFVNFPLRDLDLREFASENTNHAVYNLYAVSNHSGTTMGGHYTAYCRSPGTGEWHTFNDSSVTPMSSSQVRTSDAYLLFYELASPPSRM

This assay concerns the target Ubiquitin carboxyl-terminal hydrolase 2 (Homo sapiens) (UniProt O75604). As to the kind of experiment: Ub-rhodamine 110 based assay for inhibitors Ubiquitin-specific Protease USP2a. Further: nearly all actives have a fitted effect of over 50% in size. The note with it: USP2a Ub-rhodamine110 cleavage, fluorescence; series mostly up to 38.3 µM; activity change, negative = inhibition: at the top concentration. Summed up: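 Kinetic fluorescence (485/531 nm) read each minute over 7 min after adding Ub-Rhod110 (150 nM final) to USP2a (5 nM final). The enzyme had 30 min RT exposure to compounds beforehand in Tris pH 8.0 buffer with CaCl2, CHAPS and beta-ME.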
On to `COc1ccc(-c2nnn(CC(=O)N3CCOCC3)n2)cc1`, for which the “activity change, negative = inhibition” value is -7.05%.
Consider `CCOC(=O)c1c(C)c(C(=O)O)n(C)c1C`, for which the “activity change, negative = inhibition” value was -0.886%.
Take `O=C(NN=Cc1ccc(N2CCOCC2)s1)c1ccc([N+](=O)[O-])cc1`: the “activity change, negative = inhibition” value is -17.2%.
In the case of `CCN(Cc1ccncc1)C(=O)c1cccs1`, the “activity change, negative = inhibition” value is -7.04%.
Regarding `O=C(CSc1nc2ccccc2s1)NCCCN1CCOCC1`, the “activity change, negative = inhibition” value is -12.4%.
On the same count and under the same terms, the value for `O=c1oc2ccccc2n1Cn1c(=O)oc2ccccc21` was -7.91%.
For `O=C(CSc1nnc(SCc2ccccc2)s1)N/N=C/c1c[nH]c2ccccc12`, the Potency is 10 µM (active).
For `Cc1cccc(N=C2NC(=O)/C(=C/C=C/c3ccco3)S2)c1`, the Potency was 10 µM (active).
The same measure, in the same setting: the value for `Cc1ccc(S(=O)(=O)N2[C@@H](c3ccc(Cl)cc3)C(C(=O)O)=CC[C@H]2c2ccc(C(C)C)cc2)cc1` was 10 µM (active); that for `CSc1ccc(NC(=O)CSc2nc3[nH]c(=O)cc(O)c3s2)cc1` was 5.62 µM (active).
With `CCCCCCCCCCOC(=O)Cn1c(COc2cccc(C)c2)[n+](C)c2ccccc21`, the “activity change, negative = inhibition” value is -8.36%.
Consider `Cc1c(O)c(CN2CCCC2)cc2c3c(c(=O)oc12)CCC3`, for which the “activity change, negative = inhibition” value is 2.28%.
The same measure, in the same setting: under `CC1(C)CC(=O)C2=C(C1)Oc1ncn(CCCO)c(=N)c1C2c1ccccc1` (stereo not given) stands -2.98%; under `O=C(NCCOC(=O)c1ccccc1C(=O)OCCNC(=O)c1cccnc1)c1cccnc1`, -1.61%; under `Cc1ccccc1OCc1nc2ccccc2c(=O)n1N`, -11.7%.
`CC1=CC(C)(C)N(C(=O)c2ccccc2)c2ccccc21`: the “activity change, negative = inhibition” value is -14.4%.
For `CCOC(=O)N1CCC(NC(=O)c2ccc(OC)c(CN3CC(=O)N4CCCC4C3=O)c2)CC1` (stereo not given), the “activity change, negative = inhibition” value was -0.633%.
For `Cc1ccc(CN2C(=O)N/C(=C\c3cccn3-c3cccc(C(=O)O)c3)C2=O)cc1`, the “activity change, negative = inhibition” value is -19.5%.
On the same count and under the same terms, under `COC(=O)c1ccc(CSc2ncnc3ccccc23)o1` stands -6.12%; under `CC1(C)CC(=O)C=C(NCc2cccs2)C1`, 14.1%.
The same measure, in the same setting: under `CCC(CO)Nc1nc(CN2CCCCC2)nc2scc(-c3ccccc3)c12` (stereo not given) stands -3.55%; under `CCOc1cc(/C=C/c2nc3cc(C)c(C)cc3s2)ccc1OCC(=O)N1CCOCC1`, -17%; under `C/C(Cn1nnc2ccccc21)=N\OC(=O)c1ccccc1C`, -3.84%.
With `CCOC(=O)C1CCN(CC(O)COc2ccc(C(C)(C)C)cc2)CC1` (stereo not given), the “activity change, negative = inhibition” value was 2.76%.
As for `CC(C)n1c(/C=C/[C@H](O)C[C@H](O)CC(=O)O)c(-c2ccc(F)cc2)c2ccccc21`, the “activity change, negative = inhibition” value is -10.4%.
Regarding `O=C1NC[C@@H](c2ccccc2)OC(=O)[C@@H](Cc2ccc(F)cc2)CC/C=C/C[C@@H]1CC(=O)N(CCO)Cc1ccccc1`, the “activity change, negative = inhibition” value is -19.6%.
As for `O=C(COC(=O)c1cc(-c2ccc(Cl)s2)nc2ccccc12)NCc1ccco1`, the Potency was 11.2 µM (active).
For the compound `COC1=CCC2([N+](=O)[O-])CN(CCO)CC1([N+](=O)[O-])C2` (stereo not given), the “activity change, negative = inhibition” value is 3.44%.
On to `CC(=O)Nc1cc[n+](CC(=O)c2ccc(Cl)cc2)cc1`, for which the “activity change, negative = inhibition” value was -15.4%.
For the compound `N#Cc1c(SCC(=O)Nc2nc3ccccc3s2)sc2c(O)cc(=O)[nH]c12`, the Potency was 8.91 µM (active).
Take `Cc1noc(/C=C/NCc2cccnc2)c1S(=O)(=O)N(C)CC(=O)N1CCc2ccccc21`: the “activity change, negative = inhibition” value was -11.3%.
Take `Cc1c(C(=O)Nc2ccc3c4c(cccc24)CC3)cccc1[N+](=O)[O-]`: the “activity change, negative = inhibition” value is -18%.
On to `CCC(C)(C)n1nnnc1C(c1ccc(C)cc1)N1CCCC1` (stereo not given), for which the “activity change, negative = inhibition” value was -8.02%.
As to `O=[N+]([O-])c1c(NCCO)cc(N2CCN(Cc3ccc4c(c3)OCO4)CC2)c2nonc12`, the “activity change, negative = inhibition” value was 2.52%.
On to `O=C(NCCc1ccccc1)c1ccc2nc(-c3ccco3)c(-c3ccco3)nc2c1`, for which the Potency is 5.01 µM (active).
For `O=C(CCS(=O)(=O)c1ccc(Br)s1)NC1CCCC1`, the “activity change, negative = inhibition” value is -7.53%.
As for `Cc1ccc([C@@H]2CC=C(C(=O)O)[C@H](c3ccc(C(C)(C)C)cc3)N2S(=O)(=O)c2ccc(C)cc2)cc1`, the Potency is 10 µM (active).
Still for that read-out and setting: the value for `C=C1c2c(Cl)ccc(O)c2C(O)=C2C(=O)[C@]3(O)C(O)=C(C(N)=O)C(=O)[C@@H](N(C)C)[C@@H]3[C@@H](O)C12` (stereo not given in full) was 6.31 µM (active).
`CCn1c(CN2CCOCC2)nnc1SCC(=O)Nc1ccc(C(C)=O)cc1`: the “activity change, negative = inhibition” value was -8.68%.
On to `CCCCNc1nc2ccccc2nc1NS(=O)(=O)c1cccs1`, for which the “activity change, negative = inhibition” value was -9%.

The values above are taken from PubChem BioAssay AID493170 (National Center for Advancing Translational Sciences (NCATS), 2011).
